Measurements published in PubChem BioAssay (EPA / NIEHS).
Records with an inconclusive call do not appear. Activity calls are given as the source filed them. The calls were made as follows: active = hit-call score of the fitted dose curve at least 0.9, where 1 is the maximum; inconclusive = response in the unintended direction; inactive = score below 0.9.

Tested on: not listed separately
Assay: ATG_GAL4_TRANS: Attagene TRANS-FACTORIAL HepG2 Assay for GAL4 (Internal Marker) (AID 2282976)
Details: HepG2 Attagene TRANS GAL4 internal marker reporter
How it was run: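 RT-PCR/capillary electrophoresis readout of reporter mRNA. HepG2, transient MRTU transfection (GAL4-UAS reporters), 24 h compound exposure. Background-control endpoint, positive direction vs DMSO baseline.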

Row | Structure (SMILES) | outcome
1 | C#CC1(O)CCCCC1 | inactive
2 | N#Cc1cccc(C#N)c1 | inactive
3 | O=C(O)CCCc1ccc(N(CCCl)CCCl)cc1 | inactive
4 | COc1ncc(F)c2nc(S(=O)(=O)Nc3c(F)cccc3F)nn12 | inactive
5 | BrCBr | inactive
6 | O=C(O)c1cc[c]([Hg][Cl])cc1 | inactive
7 | C[N+](C)(C)CC(=O)O | inactive
8 | O=S(=O)(c1ccccc1)c1ccccc1 | inactive
9 | Clc1ccc(-c2ccccc2)cc1 | inactive
10 | CN(C)C(=O)C(c1ccccc1)c1ccccc1 | inactive
11 | O=P(O)(Oc1ccccc1)Oc1ccccc1 | inactive
12 | CCC(=O)c1ccc(Cl)cc1 | inactive
13 | CC1(C)CC(=O)CC(C)(C)N1[O] | inactive
14 | O=CNC(N1CCN(C(NC=O)C(Cl)(Cl)Cl)CC1)C(Cl)(Cl)Cl (stereo not given) | inactive
15 | Oc1cc(Cl)ccc1Cl | inactive
16 | C[C@]12CCC(=O)C(O)=C1CC[C@@H]1[C@@H]2CC[C@]2(C)C(=O)CC[C@@H]12 | inactive
17 | O=[N+]([O-])O.O=[N+]([O-])O.[Cd] | inactive

Target: Estrogen-related receptor gamma (Homo sapiens) (UniProt P62508)
Assay: ATG_ERRg_TRANS: Attagene TRANS-FACTORIAL HepG2 Assay for human Estrogen-Related Receptor gamma (ERRg) (AID 2282977);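 also: hits increase reporter signal over DMSO so potencies reflect activators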
Details: HepG2 Attagene TRANS reporter, ERRg transactivation
How it was run: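 HepG2 cells transiently transfected with multiplexed GAL4-UAS reporter units driven by chimeric NR-Gal4 proteins; 24 h exposure. Reporter mRNA quantified by RT-PCR, fluorescent labelling, HpaI digestion and capillary electrophoresis; gain of signal vs DMSO.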

Estrogen-related receptor gamma (Homo sapiens), sequence (P62508 whole entry, looked up): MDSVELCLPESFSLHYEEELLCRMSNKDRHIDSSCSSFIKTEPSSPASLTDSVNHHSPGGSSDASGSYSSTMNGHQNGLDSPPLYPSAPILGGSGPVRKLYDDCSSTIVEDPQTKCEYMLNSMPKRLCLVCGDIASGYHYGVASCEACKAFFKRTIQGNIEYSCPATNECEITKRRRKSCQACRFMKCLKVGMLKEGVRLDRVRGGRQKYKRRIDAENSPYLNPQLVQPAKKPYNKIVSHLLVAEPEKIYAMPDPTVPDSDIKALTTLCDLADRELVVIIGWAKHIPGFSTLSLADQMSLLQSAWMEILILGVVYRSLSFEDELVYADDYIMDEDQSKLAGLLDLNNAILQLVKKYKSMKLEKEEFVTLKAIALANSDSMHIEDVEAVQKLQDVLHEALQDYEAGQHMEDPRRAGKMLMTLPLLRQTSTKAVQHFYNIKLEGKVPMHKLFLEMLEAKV

Row | Structure (SMILES) | outcome
18 | C#CC1(O)CCCCC1 | inactive
19 | O=c1[nH]c(Cl)c(Cl)cc1Cl | inactive
20 | Nc1ccccc1C(=O)OCCc1ccccc1 | inactive
21 | COC(C)(C)CCC[C@H](C)C/C=C/C(C)=C/C(=O)OC(C)C | inactive
22 | [CH3][Sn]([CH3])([Cl])[Cl] | inactive
23 | CC(Cc1ccc(C(C)(C)C)cc1)CN1C[C@@H](C)O[C@@H](C)C1 (stereo not given in full) | inactive
24 | O=S(=O)(c1ccccc1)c1ccccc1 | inactive
25 | Clc1ccc(-c2ccccc2)cc1 | inactive
26 | Cc1ccc(N(SC(F)(Cl)Cl)S(=O)(=O)N(C)C)cc1 | inactive
27 | CC1(C)CC(=O)CC(C)(C)N1[O] | inactive
28 | O=CNC(N1CCN(C(NC=O)C(Cl)(Cl)Cl)CC1)C(Cl)(Cl)Cl (stereo not given) | inactive

Target: Glucocorticoid receptor (Homo sapiens) (UniProt P04150)
Assay: ATG_GR_TRANS: Attagene TRANS-FACTORIAL HepG2 Assay for human Glucocorticoid Receptor (GR) (AID 2282978);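 also: activators score as hits since higher reporter transcript over DMSO is fitted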
Details: HepG2 Attagene TRANS GR reporter, mRNA transcription
How it was run: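 Readout is reporter transcript from a chimeric GR-Gal4 acting on GAL4-UAS in transfected human HepG2 liver cells after 24 h exposure, quantified by RT-PCR and capillary electrophoresis. Activation fitted upward against DMSO.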

Glucocorticoid receptor (Homo sapiens), sequence (P04150 whole entry, looked up): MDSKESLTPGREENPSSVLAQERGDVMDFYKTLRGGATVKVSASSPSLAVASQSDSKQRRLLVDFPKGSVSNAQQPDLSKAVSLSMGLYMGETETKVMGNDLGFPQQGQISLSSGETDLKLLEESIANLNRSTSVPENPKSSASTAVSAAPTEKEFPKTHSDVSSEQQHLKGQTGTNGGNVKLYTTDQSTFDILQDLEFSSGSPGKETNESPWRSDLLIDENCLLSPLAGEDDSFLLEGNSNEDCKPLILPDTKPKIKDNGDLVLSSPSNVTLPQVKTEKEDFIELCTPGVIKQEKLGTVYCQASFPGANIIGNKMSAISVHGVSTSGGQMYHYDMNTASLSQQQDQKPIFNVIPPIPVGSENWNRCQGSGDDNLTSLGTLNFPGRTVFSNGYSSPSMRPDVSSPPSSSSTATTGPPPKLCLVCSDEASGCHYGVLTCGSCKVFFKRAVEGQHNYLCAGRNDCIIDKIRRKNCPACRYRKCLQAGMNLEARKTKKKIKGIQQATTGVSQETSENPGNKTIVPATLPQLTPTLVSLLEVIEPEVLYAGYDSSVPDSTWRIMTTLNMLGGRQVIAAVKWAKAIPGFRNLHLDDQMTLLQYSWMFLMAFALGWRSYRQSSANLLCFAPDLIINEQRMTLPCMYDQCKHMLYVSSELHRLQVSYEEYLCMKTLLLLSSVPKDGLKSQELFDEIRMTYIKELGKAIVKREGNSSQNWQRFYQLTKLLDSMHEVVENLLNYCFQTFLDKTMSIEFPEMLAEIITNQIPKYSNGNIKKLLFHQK

Row | Structure (SMILES) | outcome | AC50
29 | [CH3][Sn]([Cl])([Cl])[Cl] | inactive | 
30 | Nc1c(Cl)c(Cl)c(Cl)c(Cl)c1Cl | inactive | 
31 | COC(=O)c1ccccc1S(=O)(=O)NC(=O)Nc1nc(C)cc(C)n1 | inactive | 
32 | Nc1ccccc1C(=O)OCCc1ccccc1 | inactive | 
33 | N#Cc1cccc(C#N)c1 | inactive | 
34 | COc1ncc(F)c2nc(S(=O)(=O)Nc3c(F)cccc3F)nn12 | inactive | 
35 | BrCBr | inactive | 
36 | O=P1(NCCCl)OCCCN1CCCl (stereo not given) | inactive | 
37 | CC(Cc1ccc(C(C)(C)C)cc1)CN1C[C@@H](C)O[C@@H](C)C1 (stereo not given in full) | inactive | 
38 | Clc1ccc(-c2ccccc2)cc1 | inactive | 
39 | C=CCc1ccc(OC(=O)Cc2ccccc2)c(OC)c1 | inactive | 
40 | O=P(O)(Oc1ccccc1)Oc1ccccc1 | inactive | 
41 | CC1CCCC1.[C-]#[O+].[C-]#[O+].[C-]#[O+].[Mn] | inactive | 
42 | CCC(=O)c1ccc(Cl)cc1 | inactive | 
43 | O=CNC(N1CCN(C(NC=O)C(Cl)(Cl)Cl)CC1)C(Cl)(Cl)Cl (stereo not given) | inactive | 
44 | Oc1cc(Cl)ccc1Cl | inactive | 
45 | O=[N+]([O-])c1cc(C(F)(F)F)c(Cl)c([N+](=O)[O-])c1Cl |  | 33.4 µM (active)
46 | C[C@]12CCC(=O)C(O)=C1CC[C@@H]1[C@@H]2CC[C@]2(C)C(=O)CC[C@@H]12 | inactive | 

Target: Oxysterols receptor LXR-alpha (Homo sapiens) (UniProt Q13133)
Assay: ATG_LXRa_TRANS: Attagene TRANS-FACTORIAL HepG2 Assay for human Liver X Receptor alpha (LXRa) (AID 2282980)
Details: HepG2 Attagene TRANS reporter, LXRa transactivation
How it was run: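 Read-out: reporter transcript levels by RT-PCR plus capillary electrophoresis, fluorescence intensity. Transiently transfected HepG2, exogenous NR-GAL4 chimera, GAL4-UAS reporters; 24 h compound exposure. Activity = increase over DMSO negative control.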

Oxysterols receptor LXR-alpha (Homo sapiens), sequence (Q13133 whole entry, looked up): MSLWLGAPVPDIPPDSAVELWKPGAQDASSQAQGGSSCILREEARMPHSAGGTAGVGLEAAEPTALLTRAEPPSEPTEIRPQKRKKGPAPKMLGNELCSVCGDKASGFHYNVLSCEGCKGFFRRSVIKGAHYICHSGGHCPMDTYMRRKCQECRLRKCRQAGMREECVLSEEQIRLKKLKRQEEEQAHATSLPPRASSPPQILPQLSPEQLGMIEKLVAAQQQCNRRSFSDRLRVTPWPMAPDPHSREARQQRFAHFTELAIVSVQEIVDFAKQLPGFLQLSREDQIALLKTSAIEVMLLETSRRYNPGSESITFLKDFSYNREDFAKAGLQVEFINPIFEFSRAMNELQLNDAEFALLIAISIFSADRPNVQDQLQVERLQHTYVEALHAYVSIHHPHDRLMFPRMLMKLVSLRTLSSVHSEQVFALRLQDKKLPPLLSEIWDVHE

Row | Structure (SMILES) | outcome
47 | [CH3][Sn]([Cl])([Cl])[Cl] | inactive
48 | Nc1c(Cl)c(Cl)c(Cl)c(Cl)c1Cl | inactive
49 | Nc1ccccc1C(=O)OCCc1ccccc1 | inactive
50 | [CH3][Sn]([CH3])([Cl])[Cl] | inactive
51 | CC(Cc1ccc(C(C)(C)C)cc1)CN1C[C@@H](C)O[C@@H](C)C1 (stereo not given in full) | inactive
52 | C[N+](C)(C)CC(=O)O | inactive
53 | O=S(=O)(c1ccccc1)c1ccccc1 | inactive
54 | C=CCc1ccc(OC(=O)Cc2ccccc2)c(OC)c1 | inactive
55 | [Cl][Sb]([Cl])[Cl] | inactive
56 | O=CNC(N1CCN(C(NC=O)C(Cl)(Cl)Cl)CC1)C(Cl)(Cl)Cl (stereo not given) | inactive
57 | C[C@]12CCC(=O)C(O)=C1CC[C@@H]1[C@@H]2CC[C@]2(C)C(=O)CC[C@@H]12 | inactive
58 | CSc1nc(N=[N+]=[N-])nc(NC(C)C)n1 | inactive

Target: Oxysterols receptor LXR-beta (Homo sapiens) (UniProt P55055)
Assay: ATG_LXRb_TRANS: Attagene TRANS-FACTORIAL HepG2 Assay for human Liver X Receptor beta (LXRb) (AID 2282981)
Details: HepG2 Attagene TRANS GAL4-LXRb reporter, mRNA
How it was run: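 HepG2 cells transiently transfected with GAL4-UAS reporter units for chimeric NR-Gal4 proteins, dosed for 24 h. Reporter transcripts measured by RT-PCR and capillary electrophoresis; gain-of-signal fitting relative to DMSO.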

Oxysterols receptor LXR-beta (Homo sapiens), sequence (P55055 whole entry, looked up): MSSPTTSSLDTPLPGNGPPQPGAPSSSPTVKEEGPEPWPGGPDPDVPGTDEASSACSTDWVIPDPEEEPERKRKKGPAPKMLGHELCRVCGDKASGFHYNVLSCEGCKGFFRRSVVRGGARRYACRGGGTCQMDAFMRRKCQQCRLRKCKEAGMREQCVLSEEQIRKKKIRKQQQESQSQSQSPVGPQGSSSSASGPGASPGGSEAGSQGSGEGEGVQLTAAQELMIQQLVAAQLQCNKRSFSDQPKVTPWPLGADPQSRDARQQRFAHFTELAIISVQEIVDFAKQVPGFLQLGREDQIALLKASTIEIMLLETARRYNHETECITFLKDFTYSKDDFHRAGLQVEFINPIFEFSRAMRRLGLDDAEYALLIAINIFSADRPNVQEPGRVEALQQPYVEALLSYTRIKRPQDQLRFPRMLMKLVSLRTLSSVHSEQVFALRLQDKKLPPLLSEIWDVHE

Row | Structure (SMILES) | outcome | AC50
59 | Nc1ccc(-c2ccc(N)c(N)c2)cc1N | inactive | 
60 | O=c1[nH]c(Cl)c(Cl)cc1Cl | inactive | 
61 | Nc1c(Cl)c(Cl)c(Cl)c(Cl)c1Cl |  | 26.1 µM (active)
62 | Nc1ccccc1C(=O)OCCc1ccccc1 | inactive | 
63 | Nc1cc(Cl)cc(Cl)c1 | inactive | 
64 | [CH3][Sn]([CH3])([Cl])[Cl] | inactive | 
65 | BrCBr | inactive | 
66 | O=P1(NCCCl)OCCCN1CCCl (stereo not given) | inactive | 
67 | CC(Cc1ccc(C(C)(C)C)cc1)CN1C[C@@H](C)O[C@@H](C)C1 (stereo not given in full) | inactive | 
68 | O=C(O)c1cc[c]([Hg][Cl])cc1 | inactive | 
69 | O=S(=O)(c1ccccc1)c1ccccc1 | inactive | 
70 | O=P(O)(Oc1ccccc1)Oc1ccccc1 | inactive | 
71 | CC1CCCC1.[C-]#[O+].[C-]#[O+].[C-]#[O+].[Mn] | inactive | 
72 | O=C(O)COc1ccccc1 | inactive | 
73 | [Cl][Sb]([Cl])[Cl] | inactive | 
74 | CCC(=O)c1ccc(Cl)cc1 | inactive | 
75 | CC1(C)CC(=O)CC(C)(C)N1[O] | inactive | 
76 | O=CNC(N1CCN(C(NC=O)C(Cl)(Cl)Cl)CC1)C(Cl)(Cl)Cl (stereo not given) | inactive | 
77 | O=[N+]([O-])c1cc(C(F)(F)F)c(Cl)c([N+](=O)[O-])c1Cl | inactive | 
78 | C[C@]12CCC(=O)C(O)=C1CC[C@@H]1[C@@H]2CC[C@]2(C)C(=O)CC[C@@H]12 | inactive | 
79 | CSc1nc(N=[N+]=[N-])nc(NC(C)C)n1 | inactive | 
80 | O=[N+]([O-])O.O=[N+]([O-])O.[Cd] | inactive | 
